# This is part of a sample that, as a whole, favours compounds with a hit. Of some 79,000 tested, about 15% had one in any assay. A number with no mark means an inactive call. Activity calls are given as the source filed them. Cut-off read from the data, not from the text of the source: active = growth inhibition above about 70%; inactive = the rest.
# What was measured:
# [1] = NCI Yeast Anticancer Drug Screen. Data for the wt1 strain (AID 149);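 note: 0% = growth of vehicle-treated wt1 cultures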; details: S. cerevisiae wt1 strain (SPY 50644) growth inhibition, stronger effect = higher value
# Outline: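 Vehicle-normalised growth inhibition; strain wt1; compound exposure.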
# [2] = NCI Yeast Anticancer Drug Screen. Data for the rad50EPP+ strain (AID 151);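 note: 0% = growth of vehicle-treated control cultures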; details: S. cerevisiae rad50 mutant strain, stronger effect = higher value
# Outline: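 rad50EPP+ yeast treated with test compounds. Readout: growth vs vehicle control.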
# [3] = NCI Yeast Anticancer Drug Screen. Data for the mgt1 strain (AID 153); details: S. cerevisiae mgt1 mutant growth inhibition, stronger effect = higher value
# Outline: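 Growth inhibition relative to vehicle controls was scored for the mgt1 yeast strain after compound exposure.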
# [4] = NCI Yeast Anticancer Drug Screen. Data for the rad50 strain (AID 155);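 note: 0% = growth of vehicle-only cultures of the same strain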; details: S. cerevisiae rad50 strain growth inhibition, stronger effect = higher value
# Outline: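 A DNA repair-deficient yeast mutant serves as the test organism; compound-induced growth inhibition is calculated against vehicle-treated cells.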
# [5] = NCI Yeast Anticancer Drug Screen. Data for the mec2-1 strain (AID 157); details: S. cerevisiae mec2-1 strain, stronger effect = higher value
# Outline: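 Growth inhibition is read against vehicle-treated controls after compound exposure of the mec2-1 yeast strain, which is defective in DNA damage repair or cell cycle control.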
# [6] = NCI Yeast Anticancer Drug Screen. Data for the rad14 strain (AID 159);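 note: 0% = growth of vehicle-treated control cultures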; details: S. cerevisiae rad14 strain growth inhibition, stronger effect = higher value
# Outline: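 Vehicle-treated cultures served as the baseline for growth inhibition of a DNA repair-mutant yeast strain exposed to each compound.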
# [7] = NCI Yeast Anticancer Drug Screen. Data for the sgs1 mgt1 strain (AID 161);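 note: 0% = growth of cultures given vehicle only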; details: S. cerevisiae sgs1 mgt1 strain, stronger effect = higher value
# Outline: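 Percent growth inhibition was derived by comparing compound-exposed mutant yeast with vehicle-exposed cultures. The strain carries alterations in DNA damage repair.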
# [8] = NCI Yeast Anticancer Drug Screen. Data for the CLN2oe strain (AID 163);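 note: 0% = growth of vehicle-only control cultures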; details: S. cerevisiae CLN2oe strain, stronger effect = higher value
# Outline: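 Compound-treated yeast; growth vs vehicle ctrl = % inhibition. Genetically altered strain (cell-cycle control).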
# [9] = NCI Yeast Anticancer Drug Screen. Data for the cln2 rad14 strain (AID 165);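 note: 0% = growth equal to vehicle treated cultures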; details: S. cerevisiae cln2 rad14 strain, stronger effect = higher value
# Outline: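 Growth inhibition, relative to vehicle-treated controls, is the read-out. The test organism is a yeast strain with defined genetic alterations, cln2 rad14.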
# [10] = NCI Yeast Anticancer Drug Screen. Data for the bub3 strain (AID 167); details: S. cerevisiae bub3 mutant strain, stronger effect = higher value
# Outline: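 Inhibition values come from growth of compound-treated mutant yeast normalised to vehicle-treated controls.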
# [11] = NCI Yeast Anticancer Drug Screen. Data for the wt2 strain (AID 169);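 note: 0% = growth of vehicle-treated yeast cultures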; details: S. cerevisiae wt2 strain growth inhibition, stronger effect = higher value
# Outline: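 Compound exposure of yeast; growth compared with vehicle controls; inhibition reported.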
# [12] = NCI Yeast Anticancer Drug Screen. Data for the mlh1 strain (AID 171);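 note: 0% = growth of vehicle-treated control cultures of the same strain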; details: S. cerevisiae mlh1 strain growth inhibition, stronger effect = higher value
# Outline: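 Compounds are applied to a genetically altered yeast strain, and its growth is compared with that of vehicle-treated cultures to give percent inhibition.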
# [13] = NCI Yeast Anticancer Drug Screen. Data for the sgs1 strain (AID 173);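 note: 0% = growth of vehicle-only control cultures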; details: S. cerevisiae sgs1 mutant, stronger effect = higher value
# Outline: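 Compounds applied to genetically altered yeast; growth compared with vehicle-treated cultures to give % inhibition.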
# [14] = NCI Yeast Anticancer Drug Screen. Data for the mlh1 rad18 strain (AID 175); details: S. cerevisiae mlh1 rad18 strain growth inhibition, stronger effect = higher value
# Outline: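 Cells of a genetically altered yeast strain, deficient in DNA damage repair, were treated with compound. Their growth was then compared with that of vehicle-treated cultures to give inhibition.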
# [15] = NCI Yeast Anticancer Drug Screen. Data for the rad18 strain (AID 177); details: S. cerevisiae rad18 mutant growth inhibition, stronger effect = higher value
# Outline: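 Compounds are applied to a repair-deficient yeast strain, and growth is compared with that of vehicle-treated cultures to give percent inhibition.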
# [16] = NCI Yeast Anticancer Drug Screen. Data for the rad52 strain (AID 147);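 note: 0% = growth of vehicle-treated control cultures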; details: S. cerevisiae rad52 mutant growth inhibition, stronger effect = higher value
# Outline: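 DNA repair-defective yeast; compound exposure; growth scored against vehicle controls.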
# [17] = at 5.0 µM (retest, dose inferred, filed as 0.5)
# [18] = at 50.0 µM (retest, dose inferred, filed as 5.0)
structure (smiles),measurement,setting,value
CC1(c2ccccc2)O[C@@H]2C[C@H]3[C@@H]4CCC5=CC(=O)C=C[C@]5(C)[C@@]4(F)[C@@H](O)C[C@]3(C)[C@]2(C(=O)CO)O1 (stereo partly specified),growth inhibition,[1]; at 1.2 µM,0%
same,growth inhibition,[1]; at 3.7 µM,6%
same,growth inhibition,[1]; at 11.0 µM,3%
same,growth inhibition,[1]; at 33.0 µM,24%
same,growth inhibition,[1]; at 100.0 µM,94% (active)
same,growth inhibition,[2]; at 1.2 µM,3%
same,growth inhibition,[2]; at 3.7 µM,3%
same,growth inhibition,[2]; at 11.0 µM,7%
same,growth inhibition,[2]; at 33.0 µM,11%
same,growth inhibition,[2]; at 100.0 µM,23%
same,growth inhibition,[3]; at 1.2 µM,-2%
same,growth inhibition,[3]; at 3.7 µM,-5%
same,growth inhibition,[3]; at 11.0 µM,-5%
same,growth inhibition,[3]; at 33.0 µM,53%
same,growth inhibition,[3]; at 100.0 µM,98% (active)
same,growth inhibition,[4]; at 1.2 µM,-2%
same,growth inhibition,[4]; at 3.7 µM,0%
same,growth inhibition,[4]; [17],15%
same,growth inhibition,[4]; at 11.0 µM,6%
same,growth inhibition,[4]; at 33.0 µM,51%
same,growth inhibition,[4]; [18],35%
same,growth inhibition,[4]; at 50.0 µM,92.7% (active)
same,growth inhibition,[4]; at 100.0 µM,97% (active)
same,growth inhibition,[5]; at 1.2 µM,3%
same,growth inhibition,[5]; at 3.7 µM,5%
same,growth inhibition,[5]; [17],1%
same,growth inhibition,[5]; at 11.0 µM,10%
same,growth inhibition,[5]; at 33.0 µM,41%
same,growth inhibition,[5]; [18],8%
same,growth inhibition,[5]; at 50.0 µM,91.2% (active)
same,growth inhibition,[5]; at 100.0 µM,98% (active)
same,growth inhibition,[6]; at 1.2 µM,-2%
same,growth inhibition,[6]; at 3.7 µM,2%
same,growth inhibition,[6]; at 11.0 µM,11%
same,growth inhibition,[6]; at 33.0 µM,75% (active)
same,growth inhibition,[6]; at 100.0 µM,99% (active)
same,growth inhibition,[7]; [17],2%
same,growth inhibition,[7]; [18],33%
same,growth inhibition,[7]; at 50.0 µM,92.1% (active)
same,growth inhibition,[8]; at 1.2 µM,-5%
same,growth inhibition,[8]; at 3.7 µM,-11%
same,growth inhibition,[8]; at 11.0 µM,-4%
same,growth inhibition,[8]; at 33.0 µM,53%
same,growth inhibition,[8]; at 100.0 µM,98% (active)
same,growth inhibition,[9]; [17],6%
same,growth inhibition,[9]; [18],15%
same,growth inhibition,[9]; at 50.0 µM,95.8% (active)
same,growth inhibition,[10]; at 1.2 µM,-3%
same,growth inhibition,[10]; at 3.7 µM,-10%
same,growth inhibition,[10]; [17],-11%
same,growth inhibition,[10]; at 11.0 µM,-4%
same,growth inhibition,[10]; at 33.0 µM,21%
same,growth inhibition,[10]; [18],10%
same,growth inhibition,[10]; at 50.0 µM,90.9% (active)
same,growth inhibition,[10]; at 100.0 µM,95% (active)
same,growth inhibition,[11]; at 1.2 µM,1%
same,growth inhibition,[11]; at 3.7 µM,-1%
same,growth inhibition,[11]; at 11.0 µM,-2%
same,growth inhibition,[11]; at 33.0 µM,60%
same,growth inhibition,[11]; at 100.0 µM,98% (active)
same,growth inhibition,[12]; at 1.2 µM,-1%
same,growth inhibition,[12]; at 3.7 µM,2%
same,growth inhibition,[12]; at 11.0 µM,5%
same,growth inhibition,[12]; at 33.0 µM,66%
same,growth inhibition,[12]; at 100.0 µM,96% (active)
same,growth inhibition,[13]; at 1.2 µM,0%
same,growth inhibition,[13]; at 3.7 µM,3%
same,growth inhibition,[13]; at 11.0 µM,10%
same,growth inhibition,[13]; at 33.0 µM,62%
same,growth inhibition,[13]; at 100.0 µM,97% (active)
same,growth inhibition,[14]; [17],-4%
same,growth inhibition,[14]; [18],56%
same,growth inhibition,[14]; at 50.0 µM,96.2% (active)
same,growth inhibition,[15]; at 1.2 µM,-1%
same,growth inhibition,[15]; at 3.7 µM,4%
same,growth inhibition,[15]; at 11.0 µM,21%
same,growth inhibition,[15]; at 33.0 µM,76% (active)
same,growth inhibition,[15]; at 100.0 µM,98% (active)
CCC(=O)C1=C(O)c2cc(OC)ccc2CC1C(=O)OC (stereo unspecified),growth inhibition,[16]; at 1.2 µM,-1%
same,growth inhibition,[16]; at 3.7 µM,2%
same,growth inhibition,[16]; at 11.0 µM,7%
same,growth inhibition,[16]; at 33.0 µM,16%
same,growth inhibition,[16]; at 100.0 µM,43%
same,growth inhibition,[2]; at 1.2 µM,2%
same,growth inhibition,[2]; at 3.7 µM,6%
same,growth inhibition,[2]; at 11.0 µM,43%
same,growth inhibition,[2]; at 33.0 µM,73% (active)
same,growth inhibition,[2]; at 100.0 µM,86% (active)
same,growth inhibition,[3]; at 1.2 µM,-2%
same,growth inhibition,[3]; at 3.7 µM,-1%
same,growth inhibition,[3]; at 11.0 µM,4%
same,growth inhibition,[3]; at 33.0 µM,10%
same,growth inhibition,[3]; at 100.0 µM,19%
same,growth inhibition,[4]; at 1.2 µM,-1%
same,growth inhibition,[4]; at 3.7 µM,-1%
same,growth inhibition,[4]; [17],-9%
same,growth inhibition,[4]; at 11.0 µM,6%
same,growth inhibition,[4]; at 33.0 µM,4%
same,growth inhibition,[4]; [18],73% (active)
same,growth inhibition,[4]; at 50.0 µM,13.1%
same,growth inhibition,[4]; at 100.0 µM,28%
same,growth inhibition,[5]; at 1.2 µM,-1%
same,growth inhibition,[5]; at 3.7 µM,-4%
same,growth inhibition,[5]; [17],-5%
same,growth inhibition,[5]; at 11.0 µM,-1%
same,growth inhibition,[5]; at 33.0 µM,13%
same,growth inhibition,[5]; [18],-1%
same,growth inhibition,[5]; at 50.0 µM,13.2%
same,growth inhibition,[5]; at 100.0 µM,35%
same,growth inhibition,[7]; [17],-3%
same,growth inhibition,[7]; [18],89% (active)
same,growth inhibition,[7]; at 50.0 µM,24%
same,growth inhibition,[8]; at 1.2 µM,-7%
same,growth inhibition,[8]; at 3.7 µM,-8%
same,growth inhibition,[8]; at 11.0 µM,2%
same,growth inhibition,[8]; at 33.0 µM,10%
same,growth inhibition,[8]; at 100.0 µM,21%
same,growth inhibition,[9]; [17],-5%
same,growth inhibition,[9]; [18],20%
same,growth inhibition,[9]; at 50.0 µM,4.75%
same,growth inhibition,[10]; at 1.2 µM,-7%
same,growth inhibition,[10]; at 3.7 µM,-8%
same,growth inhibition,[10]; [17],7%
same,growth inhibition,[10]; at 11.0 µM,-9%
same,growth inhibition,[10]; at 33.0 µM,2%
same,growth inhibition,[10]; [18],78% (active)
same,growth inhibition,[10]; at 50.0 µM,38.9%
same,growth inhibition,[10]; at 100.0 µM,15%
same,growth inhibition,[11]; at 1.2 µM,-2%
same,growth inhibition,[11]; at 3.7 µM,3%
same,growth inhibition,[11]; at 11.0 µM,8%
same,growth inhibition,[11]; at 33.0 µM,14%
same,growth inhibition,[11]; at 100.0 µM,30%
same,growth inhibition,[12]; at 1.2 µM,-5%
same,growth inhibition,[12]; at 3.7 µM,-1%
same,growth inhibition,[12]; at 11.0 µM,2%
same,growth inhibition,[12]; at 33.0 µM,10%
same,growth inhibition,[12]; at 100.0 µM,26%
same,growth inhibition,[13]; at 1.2 µM,-1%
same,growth inhibition,[13]; at 3.7 µM,-1%
same,growth inhibition,[13]; at 11.0 µM,4%
same,growth inhibition,[13]; at 33.0 µM,18%
same,growth inhibition,[13]; at 100.0 µM,37%
same,growth inhibition,[14]; [17],16%
same,growth inhibition,[14]; [18],90% (active)
same,growth inhibition,[14]; at 50.0 µM,31.4%
same,growth inhibition,[15]; at 1.2 µM,-1%
same,growth inhibition,[15]; at 3.7 µM,-3%
same,growth inhibition,[15]; at 11.0 µM,2%
same,growth inhibition,[15]; at 33.0 µM,8%
same,growth inhibition,[15]; at 100.0 µM,21%

# Reference: PubChem BioAssay (NCI)
